Only some compounds are listed: those with a hit (about 1.9% of all), similar ones and a draw of the others.
PfHsp40 yeast: restores yeast growth despite PfHsp40 toxicity | 340,000 tested, 0.68% active | S. cerevisiae expressing PfHsp40, growth rescue, ATP luminescence | growth rescue, % at 12.5 µM | AID 504582; in the data active = growth rescue above about 28%, passing the limit was not always enough; inconclusive = no clear call, values can overlap the other calls;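 note: yeast W303a lacking pdr1 and pdr3 grown in galactose medium; growth measured after three days at 30 °C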
PrP 5UTR inh: inhibition of PrP 5' UTR reporter expression. cell-based PrP 5' UTR mRNA reporter, plate reader. 340,000 tested, 0.35% active. inhibition, % (test concentration not listed). AID 488862; in the data active = inhibition above about 52%
SSB-PriA inh: K. pneumoniae PriA-SSBct interaction inhibition; AlphaScreen SSBct-PriA binding, biotinylated peptide; inhibition, % at 33 µM; 430,000 tested, 0.6% active; AID 1272365; in the data active = inhibition mostly above about 37%, no sharp cut-off; inactive = mostly below about 20%
BJeLR lethal: kills HRASV12-expressing BJeLR cells. BJeLR (HRASV12) viability, CellTiter-Glo ATP luminescence, 48 h. inhibition, % (test concentration not listed). 300,000 tested, 0.17% active. AID 1554; in the data active = inhibition above about 50%; inconclusive = no clear call, values can overlap the other calls
RecA splice inh: inhibitors of M. tuberculosis RecA intein splicing. P9WHJ3. cell-free RecA intein splicing, fluorescence. inhibition, % (test concentration not listed). 290,000 tested, 0.75% active. AID 2221; in the data active = inhibition above about 30%; inconclusive = no clear call, values can overlap the other calls
Target sequence (P9WHJ3 whole entry, looked up, canonical isoform): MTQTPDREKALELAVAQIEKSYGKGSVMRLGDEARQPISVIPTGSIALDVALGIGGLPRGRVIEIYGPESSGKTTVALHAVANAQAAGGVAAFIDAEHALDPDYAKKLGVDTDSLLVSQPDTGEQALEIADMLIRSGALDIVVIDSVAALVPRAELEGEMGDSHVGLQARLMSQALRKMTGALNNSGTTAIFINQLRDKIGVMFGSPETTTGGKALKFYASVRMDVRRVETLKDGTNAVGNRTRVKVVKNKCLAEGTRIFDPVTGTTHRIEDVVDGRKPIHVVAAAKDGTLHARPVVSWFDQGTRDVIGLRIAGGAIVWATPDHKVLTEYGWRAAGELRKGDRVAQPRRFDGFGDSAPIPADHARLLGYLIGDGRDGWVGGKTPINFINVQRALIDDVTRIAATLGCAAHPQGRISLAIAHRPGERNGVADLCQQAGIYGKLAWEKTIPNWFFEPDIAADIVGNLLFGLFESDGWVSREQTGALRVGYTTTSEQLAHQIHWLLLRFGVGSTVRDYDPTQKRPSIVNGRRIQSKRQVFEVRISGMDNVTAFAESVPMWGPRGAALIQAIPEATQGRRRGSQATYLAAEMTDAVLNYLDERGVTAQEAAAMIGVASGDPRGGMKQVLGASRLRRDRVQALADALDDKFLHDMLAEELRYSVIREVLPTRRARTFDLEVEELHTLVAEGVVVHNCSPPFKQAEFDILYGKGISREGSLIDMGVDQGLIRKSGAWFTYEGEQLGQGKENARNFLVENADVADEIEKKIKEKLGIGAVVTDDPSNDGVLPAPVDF
PrPC TRFRET: cell surface PrPC inhibition, primary TR-FRET screen; P04156; TR-FRET read-out; inhibition, % at 13.8 µM; 370,000 tested, 0.43% active; AID 720596; in the data active = inhibition above about 24%
GFP chromophore: counter-screen GFP chromophore formation inhibition. 2,100 tested, 83% active. EC50, µM. cell-free GFP chromophore formation, fluorescence. AID 434968. shares compounds with RecA splice inh; call rule not given here
Each line names hits and unclear results; the compound was inactive in the other large screens (follow-up assays come after a bar, where shown).

O=C(O)CCCCCCCCCCP(=O)(c1ccccc1)c1ccccc1	none
CCn1c(=NS(=O)(=O)c2ccc(C)cc2)sc2c(C)cc(C)cc21	none (no result: PfHsp40 yeast, PrP 5UTR inh, BJeLR lethal, RecA splice inh, PrPC TRFRET)
CC1=NN(c2ccccc2)C(=O)/C1=C\c1cn(CCC#N)nc1-c1ccc(Cl)cc1	RecA splice inh 37.3 | GFP chromophore 10.3
O=C(CCCn1nc(-c2cccs2)ccc1=O)Nc1ccccc1F	none (no result: PfHsp40 yeast, PrP 5UTR inh, BJeLR lethal, RecA splice inh, PrPC TRFRET)
CC1CCCC1OCC(O)CN1CCN(c2cccc(Cl)c2)CC1 (stereo unspecified)	none (no result: PfHsp40 yeast, PrP 5UTR inh, BJeLR lethal, RecA splice inh, PrPC TRFRET)
Cc1cc(C)c(S(=O)(=O)/N=C2\C=C(Nc3ccc(C(=O)O)cc3)C(=O)c3ccccc32)c(C)c1	PfHsp40 yeast inconclusive, RecA splice inh 95.8 (no result: SSB-PriA inh) | GFP chromophore 0.871
COC(=O)C1=C(C)OC(N)=C(C#N)C1c1ccco1 (stereo unspecified)	none
c1ccc(-c2ccc(C3CCCN3)cc2)cc1 (stereo unspecified)	RecA splice inh 89.5 | GFP chromophore inactive
Cc1[nH]nc2c1C(CCc1ccccc1)C(C#N)=C(N)O2 (stereo unspecified)	RecA splice inh 70.2 | GFP chromophore 29.3
CCCC1C(C#N)=C(N)Oc2n[nH]c(C(C)(C)C)c21 (stereo unspecified)	RecA splice inh 74.4 | GFP chromophore 1.67
CCOc1ccccc1NC(=O)c1nc(S(=O)(=O)Cc2ccccc2)ncc1Cl	none
O=C(CN1C(=O)S/C(=C\C=C\c2ccccc2)C1=O)Nc1ccc(C(=O)O)cc1	RecA splice inh 35.3 | GFP chromophore inactive
N#CC1=C(N)Oc2n[nH]c(-c3ccc(F)cc3)c2C1c1cccnc1 (stereo unspecified)	RecA splice inh 75 | GFP chromophore 16
O=c1cc2oc3cc(O)c(O)cc3c(-c3ccccc3O)c-2cc1O	none (no result: BJeLR lethal, RecA splice inh, PrPC TRFRET)
Clc1ccc2nc(Nc3nc4cc5c(cc4s3)OCO5)sc2c1	none (no result: PfHsp40 yeast, PrP 5UTR inh, BJeLR lethal, RecA splice inh, PrPC TRFRET)
O=C(CC(NCCCN1CCOCC1)C(=O)O)Nc1ccc2c(c1)OCO2 (stereo unspecified)	none (no result: PfHsp40 yeast, PrP 5UTR inh, BJeLR lethal, RecA splice inh, PrPC TRFRET)
Cn1c(SCC(=O)NCc2ccc(F)cc2)nc2ccccc21	RecA splice inh 31.0 | GFP chromophore inactive
COc1ccc(C=Nn2cnnc2SCc2ccccc2)cc1	none (no result: PfHsp40 yeast, PrP 5UTR inh, BJeLR lethal, RecA splice inh, PrPC TRFRET)
COc1ccc(N2CC(C(=O)Nc3c4c(nn3-c3ccccc3)CCC4)CC2=O)cc1 (stereo unspecified)	none (no result: PfHsp40 yeast, PrP 5UTR inh, BJeLR lethal, RecA splice inh, PrPC TRFRET)
CCCN1CCCc2cc(CCNC(=O)c3cccc(OC)c3OC)ccc21	none (no result: PfHsp40 yeast, PrP 5UTR inh, BJeLR lethal, RecA splice inh, PrPC TRFRET)
CCc1ccc(S(=O)(=O)/N=C2\C=C(Nc3ccc(O)cc3)C(=O)c3ccccc32)cc1	RecA splice inh 97.3 (no result: SSB-PriA inh, PrPC TRFRET) | GFP chromophore 0.498
CCOc1ccc(-c2[nH]nc3c2C(c2ccc(O)cc2)C(C#N)=C(N)O3)cc1 (stereo unspecified)	RecA splice inh 63 | GFP chromophore 15
Nc1ccc(S(=O)(=O)NC2=NCCCCC2)cc1N	none
CCN(Cc1ccccc1)S(=O)(=O)c1ccc(C(=O)N(CCCN(C)C)c2nc3cc(C)cc(C)c3s2)cc1	SSB-PriA inh 43, RecA splice inh 31 | GFP chromophore inactive
O=c1cc(N=Nc2ccc(Cl)cc2)[nH]c(=O)[nH]1	RecA splice inh 88.2 | GFP chromophore inconclusive
Cc1ccc(S(=O)(=O)N(C(=O)c2ccncc2)c2ccc(OC(=O)c3ccncc3)c3ccccc23)cc1	RecA splice inh 47 | GFP chromophore 0.75
Cc1ccc(C2C(C#N)=C(N)Oc3n[nH]c(-c4cccnc4)c32)o1 (stereo unspecified)	RecA splice inh 53 | GFP chromophore 38
CN1CCN(c2ccc([N+](=O)[O-])c(N3CCCCC3)c2)CC1	none
CCCc1[nH][nH]c(=O)c1C(c1ccc(Cl)cc1)C(C#N)C#N (stereo unspecified)	RecA splice inh 70 | GFP chromophore 18
CCCc1ccc(/C=C2\C(=O)c3ccccc3C(O)=C2C(=O)OCC)cc1	RecA splice inh 36.2 (no result: PfHsp40 yeast, PrP 5UTR inh, SSB-PriA inh, PrPC TRFRET) | GFP chromophore 10.2
COc1ccc(-c2ccc(C3C(C#N)=C(N)Oc4n[nH]c(C)c43)o2)cc1 (stereo unspecified)	none (no result: RecA splice inh)
N#C/C(=C/c1cccn1-c1cccc(C(=O)O)c1)c1ccc(F)cc1	RecA splice inh 44.8 | GFP chromophore inactive
Nc1ccc(N)c(C(=O)O)c1	RecA splice inh 57 (no result: PrPC TRFRET) | GFP chromophore 9.7
Cc1ccc(NC2=C/C(=N\S(=O)(=O)c3cccs3)c3ccccc3C2=O)c(C)c1	RecA splice inh 41.4 (no result: SSB-PriA inh, PrPC TRFRET) | GFP chromophore 0.311

Source: PubChem
